Results as given in PubChem BioAssay AID2662 (National Center for Advancing Translational Sciences (NCATS), 2010).
The whole screen tested about 290,000 compounds, of which about 110 (0.038%) were called active. Inconclusive results (about 3%) are left out. Many of the other results were omitted from the sample, so actives are more common in it than they were. Values without a mark were called inactive. The call rests on the fitted dose curve; in most records, active means well fitted inhibition curve with a large enough effect in the polarisation, with a control signal flat (not every such curve was filed as active); inconclusive means small, poorly fitted or top-dose-only effect, or effect the other way, or a change in a side signal; inactive means no such curve, though single readings can be large or run the other way; the % refers to the polarisation.

These molecules were tested against Histone-lysine N-methyltransferase 2A (Homo sapiens) (UniProt Q03164) (assay: qHTS Fluorescence Polarization Assay for Inhibitors of MLL CXXC domain - DNA interaction). Conditions: MLL-CXXC / FITC-HOXA9 DNA fluorescence polarization; series mostly up to 115 µM; activity change, negative = inhibition: at the top concentration.
Sequence of Histone-lysine N-methyltransferase 2A (Homo sapiens) (Q03164 whole entry, looked up, the tested form may be a part): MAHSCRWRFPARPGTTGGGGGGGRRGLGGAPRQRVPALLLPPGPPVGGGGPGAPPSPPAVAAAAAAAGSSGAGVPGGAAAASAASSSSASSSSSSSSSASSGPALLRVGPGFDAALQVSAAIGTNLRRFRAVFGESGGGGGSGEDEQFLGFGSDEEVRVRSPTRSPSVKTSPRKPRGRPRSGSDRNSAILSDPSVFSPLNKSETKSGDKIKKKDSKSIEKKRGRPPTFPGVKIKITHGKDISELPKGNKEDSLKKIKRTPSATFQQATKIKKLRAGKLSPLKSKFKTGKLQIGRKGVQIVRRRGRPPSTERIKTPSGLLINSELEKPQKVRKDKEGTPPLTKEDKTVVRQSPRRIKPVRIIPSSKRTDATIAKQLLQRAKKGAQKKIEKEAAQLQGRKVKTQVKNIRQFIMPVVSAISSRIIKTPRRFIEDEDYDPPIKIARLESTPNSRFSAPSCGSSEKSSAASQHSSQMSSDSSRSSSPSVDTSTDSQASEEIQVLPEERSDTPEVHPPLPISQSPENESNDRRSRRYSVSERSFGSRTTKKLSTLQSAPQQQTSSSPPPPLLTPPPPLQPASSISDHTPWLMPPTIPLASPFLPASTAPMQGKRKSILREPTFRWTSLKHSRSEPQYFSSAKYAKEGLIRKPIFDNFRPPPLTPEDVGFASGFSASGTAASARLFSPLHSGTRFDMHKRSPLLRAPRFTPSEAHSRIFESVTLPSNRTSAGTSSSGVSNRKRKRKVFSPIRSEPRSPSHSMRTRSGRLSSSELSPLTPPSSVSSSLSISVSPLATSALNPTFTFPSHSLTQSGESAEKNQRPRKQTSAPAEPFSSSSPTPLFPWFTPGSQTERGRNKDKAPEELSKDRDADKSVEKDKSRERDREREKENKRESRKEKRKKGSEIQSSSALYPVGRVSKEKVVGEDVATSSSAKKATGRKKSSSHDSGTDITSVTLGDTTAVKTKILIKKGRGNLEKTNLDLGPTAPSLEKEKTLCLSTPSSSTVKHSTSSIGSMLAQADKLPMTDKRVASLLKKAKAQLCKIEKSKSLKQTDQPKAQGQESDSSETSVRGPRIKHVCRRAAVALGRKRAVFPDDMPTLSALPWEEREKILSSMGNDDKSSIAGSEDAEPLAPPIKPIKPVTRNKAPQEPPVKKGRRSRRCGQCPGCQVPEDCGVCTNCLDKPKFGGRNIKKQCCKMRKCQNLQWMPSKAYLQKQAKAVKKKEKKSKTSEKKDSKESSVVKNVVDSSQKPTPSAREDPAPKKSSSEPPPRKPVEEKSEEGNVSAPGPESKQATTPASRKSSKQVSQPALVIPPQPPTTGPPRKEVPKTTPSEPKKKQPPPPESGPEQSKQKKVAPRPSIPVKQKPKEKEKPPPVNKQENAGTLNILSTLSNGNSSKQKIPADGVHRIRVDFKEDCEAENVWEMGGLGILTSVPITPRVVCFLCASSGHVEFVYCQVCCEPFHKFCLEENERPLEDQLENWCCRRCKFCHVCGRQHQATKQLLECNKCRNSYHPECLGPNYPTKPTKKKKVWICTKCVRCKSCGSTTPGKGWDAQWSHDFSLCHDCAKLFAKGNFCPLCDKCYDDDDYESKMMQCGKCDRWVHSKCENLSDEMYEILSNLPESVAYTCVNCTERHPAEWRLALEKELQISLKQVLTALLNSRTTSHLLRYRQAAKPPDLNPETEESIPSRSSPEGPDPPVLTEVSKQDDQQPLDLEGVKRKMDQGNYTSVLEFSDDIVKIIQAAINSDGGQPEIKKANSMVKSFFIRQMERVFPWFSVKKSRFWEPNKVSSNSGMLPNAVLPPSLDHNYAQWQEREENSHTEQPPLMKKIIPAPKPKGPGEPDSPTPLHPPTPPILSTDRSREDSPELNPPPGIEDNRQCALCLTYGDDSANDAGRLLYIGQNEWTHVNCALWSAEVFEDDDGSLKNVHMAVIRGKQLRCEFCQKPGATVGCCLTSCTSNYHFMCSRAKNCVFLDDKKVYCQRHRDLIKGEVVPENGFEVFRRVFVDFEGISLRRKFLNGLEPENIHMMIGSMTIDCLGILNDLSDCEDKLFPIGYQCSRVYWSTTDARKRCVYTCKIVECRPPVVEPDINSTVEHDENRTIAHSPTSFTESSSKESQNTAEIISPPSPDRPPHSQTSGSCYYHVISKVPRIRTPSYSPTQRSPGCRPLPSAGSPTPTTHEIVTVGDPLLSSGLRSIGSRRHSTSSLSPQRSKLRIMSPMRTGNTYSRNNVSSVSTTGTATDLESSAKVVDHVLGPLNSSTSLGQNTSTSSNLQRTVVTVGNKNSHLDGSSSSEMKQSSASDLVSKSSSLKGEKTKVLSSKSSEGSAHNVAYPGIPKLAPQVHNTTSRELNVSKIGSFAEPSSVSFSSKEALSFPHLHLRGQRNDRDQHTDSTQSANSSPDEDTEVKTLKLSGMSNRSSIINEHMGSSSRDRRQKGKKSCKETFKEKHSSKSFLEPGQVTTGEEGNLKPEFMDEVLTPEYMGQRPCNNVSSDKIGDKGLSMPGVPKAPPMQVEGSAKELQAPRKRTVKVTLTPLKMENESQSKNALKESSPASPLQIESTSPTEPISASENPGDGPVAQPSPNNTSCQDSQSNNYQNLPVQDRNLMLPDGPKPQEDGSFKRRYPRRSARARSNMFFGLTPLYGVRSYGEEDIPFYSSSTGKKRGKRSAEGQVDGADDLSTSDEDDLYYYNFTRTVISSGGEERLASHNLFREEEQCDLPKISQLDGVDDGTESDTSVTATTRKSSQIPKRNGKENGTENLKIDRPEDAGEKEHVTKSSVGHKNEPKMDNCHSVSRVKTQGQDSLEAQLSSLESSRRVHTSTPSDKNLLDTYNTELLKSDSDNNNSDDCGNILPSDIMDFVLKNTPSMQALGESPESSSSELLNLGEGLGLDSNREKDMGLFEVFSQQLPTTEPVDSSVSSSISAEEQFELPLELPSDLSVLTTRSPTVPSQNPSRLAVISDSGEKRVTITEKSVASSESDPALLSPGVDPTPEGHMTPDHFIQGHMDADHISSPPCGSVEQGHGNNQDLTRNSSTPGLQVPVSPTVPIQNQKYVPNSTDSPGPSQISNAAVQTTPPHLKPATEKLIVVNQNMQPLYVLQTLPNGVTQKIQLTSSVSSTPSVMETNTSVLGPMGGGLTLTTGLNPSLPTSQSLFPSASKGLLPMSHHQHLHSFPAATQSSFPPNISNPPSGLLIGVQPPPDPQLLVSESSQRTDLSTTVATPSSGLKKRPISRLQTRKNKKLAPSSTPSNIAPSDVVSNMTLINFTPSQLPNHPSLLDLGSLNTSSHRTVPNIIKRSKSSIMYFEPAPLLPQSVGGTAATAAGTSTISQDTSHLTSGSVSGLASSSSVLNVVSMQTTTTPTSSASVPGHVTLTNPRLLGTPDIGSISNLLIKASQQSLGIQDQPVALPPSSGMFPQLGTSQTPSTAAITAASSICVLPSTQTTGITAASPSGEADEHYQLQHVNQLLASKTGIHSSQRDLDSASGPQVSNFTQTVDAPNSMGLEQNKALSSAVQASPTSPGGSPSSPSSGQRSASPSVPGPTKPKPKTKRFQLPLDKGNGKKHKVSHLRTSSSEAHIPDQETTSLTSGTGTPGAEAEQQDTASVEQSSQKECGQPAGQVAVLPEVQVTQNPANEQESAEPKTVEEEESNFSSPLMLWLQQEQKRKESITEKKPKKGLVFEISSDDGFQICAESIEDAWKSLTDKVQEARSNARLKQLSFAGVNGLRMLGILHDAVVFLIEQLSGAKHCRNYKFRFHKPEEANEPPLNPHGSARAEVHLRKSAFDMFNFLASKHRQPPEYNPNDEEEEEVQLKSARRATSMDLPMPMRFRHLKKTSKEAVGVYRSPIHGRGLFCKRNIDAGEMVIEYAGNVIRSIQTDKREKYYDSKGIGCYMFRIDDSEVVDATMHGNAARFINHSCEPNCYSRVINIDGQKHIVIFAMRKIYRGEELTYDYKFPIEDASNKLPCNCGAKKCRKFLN
Excerpt: NIH Chemical Genomics Center [NCGC] NIH Molecular Libraries Probe Production centers Network [MLPCN] MLPCN Grant: DA027717-01A1 Assay Submitter (PI): John Bushweller NCGC Assay Overview: The MLL (Mixed Lineage Luekemia) gene is involved in chromosomal translocation that results in either acute lymphoid leukemia (ALL) or acute myeloid leukemia (AML). Chromasomal translocation of MLL gene is responsible for the fusion of N-terminal MLL to more than 60 different partner genes in frame. Many of the MLL partner genes contain transcription activation domains or function as transcriptional activators. Despite the heterogeneity of fusion partners, the N-terminus of MLL fusion proteins always consists of the N-terminal menin binding motif and the CXXC domain. The MLL-CXXC domain specifically recognizes unmethylated CpG sequences of the HOX-A gene. Disruption of the MLL-CXXC and HOX-A gene interaction leads to down regulation of HOX-A gene expression and may potentially reverse leukemogenesis. We have miniaturized and optimized an in-vitro assay to screen for inhibitors of the MLL-CXXC domain and HOX-A DNA interaction, which could have utility in MLL fusion leukemias.
The affinity purified MLL-CXXC domain, unlabeled HOX-A9 DNA strand, fluorescein (FLSN) labeled HOX-A9 DNA strand were kindly supplied by the laboratory of Dr. John Bushweller, University of Virginia. All reagents were stored in single use aliquots at -80C. Assay Reagents: Assay buffer: 50 mM TRIS-HCl pH 7.5, 50 mM NaCl, 1 mM DTT. Add 0.05% BSA prior to reaction setup. Assay Procedure: 1.Dispense 1 ul of a 7 uM MLL-CXXC solution prepared in assay buffer into column 1-48. 2.Transfer 23 nl of compounds and unlabeled HOX-A9 per well. 3.Incubate for 5 minutes at ambient. 4.Dispense 1ul of a 50 nM FLSN-HOX-A9 solution prepared in assay buffer into columns 1-48 5.Centrifuge for 30 seconds at 1000 RPM. 6.Incubate for 30 minutes at ambient. 7.Read using the Envision reader fluorescent polarization protocol.

| Structure (SMILES) | activity change, negative = inhibition [%] | Potency |
| --- | --- | --- |
| COc1ccccc1N1CCN(C(=O)c2cc(=O)c3cc(C)ccc3o2)CC1 | -8.72 |  |
| Cc1cc(C)c2nc(N3CCC(C(=O)NCCN4CCOCC4)CC3)sc2c1 | -5.32 |  |
| COc1ccc(NC(=S)N2CCC(NC(=O)c3cccc(F)c3)CC2)cc1 | 5.04 |  |
| CC(=O)N(CC(O)CO)c1c(I)c(C(=O)NCC(O)CO)c(I)c(C(=O)NCC(O)CO)c1I (configuration not stated) | 3.35 |  |
| Cc1ccc(NS(=O)(=O)c2c(C)[nH]c(C)c2C(=O)N2CCCCC2)c(C)c1 | 1.83 |  |
| Cc1ccc(NC(=O)NC(=O)c2ccccc2)cc1F | 15.1 |  |
| C/C=C/C=N/NC(=O)c1ccncc1 | -7.45 |  |
| CC(=O)c1ccc(OCC(O)CN2CCN(S(=O)(=O)c3cccc(Br)c3)CC2)cc1 (configuration not stated) | 2.81 |  |
| OCC(CO)NC1C[C@](O)(CO)[C@@H](O)[C@H](O)[C@H]1O (some centres not stated) | -1.18 |  |
| COC(=O)c1cc(S(=O)(=O)Nc2ccc(C)c(F)c2)c[nH]1 | 5.77 |  |
| COc1cc2c(cc1OC)[C@@H](Cc1cc(OC)c(OC)c(OC)c1)[N+](C)(CCCOC(=O)CC/C=C/CCC(=O)OCCC[N+]1(C)CCc3cc(OC)c(OC)cc3[C@H]1Cc1cc(OC)c(OC)c(OC)c1)CC2 (some centres not stated) | -5.96 |  |
| Cc1cc(-c2nnc(SCC(=O)Nc3ccc(S(N)(=O)=O)cc3)n2N)n[nH]1 | 12.2 |  |
| Cc1ccc(-c2noc(CNC(=O)c3ccoc3C)n2)cc1 | -2.13 |  |
| CS(=O)(=O)N(CC(=O)Nc1ccc(F)cc1)C1CCCCC1 | -8.63 |  |
| COc1cccc(CNC(=O)COc2cc(O)c3c(c2)OC(C)(C)CC3=O)c1 | 4.19 |  |
| CCOC(=O)c1cccc(NC(=O)C2CCN(c3ncnc4c3nc3n4CCCCC3)CC2)c1 | 1.78 |  |
| Cc1cc(C)c2c(Cn3ccnc3)cc(=O)oc2c1 | 11.5 |  |
| Cc1ccc(C(=O)NCC(=O)OCc2nnc(-c3ccccc3)o2)cc1 | -10.8 |  |
| O=C(NCCCN1CCOCC1)C1CCCN(S(=O)(=O)N2CCCCC2)C1 (configuration not stated) | 0.988 |  |
| COc1ccc(NC(=O)CC2C(=O)NC3CCCCC3N2C(=O)c2ccc(F)cc2)cc1 (configuration not stated) | 18.1 |  |
| Cc1cccc(-c2noc(CCC(=O)NC3CCCC3)n2)c1 |  | inactive |

| Structure (SMILES) | activity change, negative = inhibition [%] | Potency |
| --- | --- | --- |
| C=CC1(C)CC(=O)C2(O)C(C)(O1)C(OC(C)=O)C(O)C1C(C)(C)CCC(O)C12C (configuration not stated) | 2.28 |  |
| CC(=O)c1ccc(NC(=O)Cn2c(=O)oc3ccccc32)cc1 | -3.9 |  |
| COc1ccc(S(=O)(=O)Nc2c(C)n(C)n(-c3ccccc3)c2=O)cc1 | -7.65 |  |
| COc1ccc(N(C(=O)CNC(=O)c2ccco2)C(C(=O)NCC2CCCO2)c2ccccc2)cc1Cl (configuration not stated) | -5.18 |  |
| Cc1c(CN2CCC(n3nccc3NC(=O)CCc3ccccc3)CC2)cnn1C | 6.67 |  |
| CCc1ccc(C(=O)NN=C2CCCCCC2)s1 | -6.71 |  |
| CCOC(=O)c1c(C)[nH]c(C(=O)NCCN2CCOCC2)c1C | 6.14 |  |
| CC(C)(C)c1ccc(C(=O)N2CCN(CCNC(=O)C(=O)Nc3ccc(F)cc3)CC2)cc1 | -10.7 |  |
| CCOc1ccc(S(=O)(=O)N2CCCC(C(=O)N3CCC(C(N)=O)CC3)C2)cc1Cl (configuration not stated) | 2.08 |  |
| CN1C(=O)CN2CCc3ccccc3C2c2cc(Cl)ccc21 (configuration not stated) | 6.84 |  |
| Cc1ccc(-c2csc(N3CCN(c4cc5c(cc4Cl)nc(-c4ccncc4)n5CCOCCO)CC3)n2)cc1 | 17.7 |  |
| CC1CCC(NS(=O)(=O)c2ccc3c(c2)CC(=O)N3)CC1 (configuration not stated) | 5.85 |  |
| O=C(Nc1ncc([N+](=O)[O-])s1)C1COc2ccccc2O1 (configuration not stated) | 7.99 |  |
| COc1ccc(C(=O)CCC(=O)Nc2cccnc2)c(OC)c1 | 24.3 |  |
| Cc1cc(C)cc(N(CCC#N)C(=O)CN2C(=O)NC3(CCCC3)C2=O)c1 | -1.49 |  |
| CC(=O)NC1CCN(CC(=O)Nc2nccs2)CC1 | 1.35 |  |
| COc1ccc2c(c1OC)C(=O)N(c1ccc(O)cc1)C2 | -1.66 |  |
| C[C@H](C(=O)CC(=O)OC(C)(C)C)[C@H](O)c1ccc(C(F)(F)F)cc1 | 5.01 |  |
| Cc1ccc(OCC(=O)Nc2ccc(C(=O)O)cc2NC(=O)COc2ccc(C)c(C)c2)cc1C | 16.9 |  |
| COc1ccc(C(=O)Nc2ccc(C(=O)NCC3CCCO3)cc2)c(OC)c1OC (configuration not stated) | -5.91 |  |
| COc1cccc(OCC(O)CNC(=O)c2oc3c(C)c(C)ccc3c2C)c1 (configuration not stated) | 1.3 |  |

| Structure (SMILES) | activity change, negative = inhibition [%] | Potency |
| --- | --- | --- |
| COc1ccccc1CCNC(=O)c1c(C)nn(CC(C)C)c1Cl | 2.36 |  |
| O=C(O)c1ccccc1C(=O)NC1=NN(c2ccccc2)CC1 | 2.1 |  |
| CC(C)NC(=O)C(c1ccc(F)cc1)N(C(=O)CCC(=O)Nc1ccccn1)c1ccccc1F (configuration not stated) | -3.67 |  |
| C[C@]12CC[C@@H]3c4ccc(O)cc4C[C@@H](CCCCCCCCCS(=O)CCCC(F)(F)C(F)(F)F)C3[C@@H]1CC[C@@H]2O (some centres not stated) | 5.98 |  |
| Cc1cccc(OCC(O)CN2CCN(S(=O)(=O)c3ccc(C)cc3C)CC2)c1 (configuration not stated) | -3.59 |  |
| CCCOc1ccc(-c2c(C(=O)N/N=C/c3ccco3)nnn2-c2nonc2N)cc1 | 1.47 |  |
| S=C(NCCC1=CCCCC1)Nc1ccccc1 | -18.3 |  |
| O=C(c1ccccc1)N1CCN(C(=O)c2cc3nc(-c4ccccc4)cc(C(F)(F)F)n3n2)CC1 | -7.71 |  |
| O=C(NC(=S)Nc1ccc(Cl)c(C(=O)O)c1)c1cncc(Br)c1 | 12.4 |  |
| COc1ccccc1C(=O)NC(CCSC)C(=O)NNC(=O)c1csc(N2CCOCC2)n1 (configuration not stated) | -2.58 |  |
| CCC(C)(C)n1nnnc1C(c1ccc(OC)c(OC)c1)N1CCN(C(=O)c2ccco2)CC1 (configuration not stated) | 4.14 |  |
| CN(C(=O)c1ccccc1)c1nccnc1C#N | -18.4 |  |
| Cc1csc(NC(=O)CSc2nc(=O)cc(N)n2-c2ccc(F)cc2)n1 | 1.97 |  |
| CCN(CC)CCCNC(=S)N(CCO)Cc1cc2cc3c(cc2[nH]c1=O)OCO3 | 1.28 |  |
| COc1cc([N+](=O)[O-])cc([N+](=O)[O-])c1NC(=O)N1CCOCC1 | -1.05 |  |
| CCOc1cc(C(=O)O)ccc1OCCOc1ccccc1 | 3.09 |  |
| [2H]C(CCOS(N)(=O)=O)c1ccccc1 (configuration not stated) | -2.68 |  |
| CCCc1cc(C(=O)N2CCCC(CO)(CCCc3ccccc3)C2)n(C)n1 (configuration not stated) | 3.59 |  |
| Cc1cccc(C)c1NC(=O)CS(=O)CC(=O)N1CCN(c2ccccc2)CC1 (configuration not stated) | 2.84 |  |
| CCc1nc2nc(C)c(NS(=O)(=O)c3ccc4c(c3)CCCC4)c(=O)n2[nH]1 | -9.81 |  |
